Laboratory results as given in PubChem BioAssay (NCATS).
Results filed as inconclusive are left out. The source made the active and inactive calls. Unless noted, the call rests on the fitted dose curve; in most records, active means well fitted curve in either direction with a large enough effect (not every such curve was filed as active); inconclusive means small, poorly fitted or top-dose-only effect, or another doubt; inactive means flat fitted curve, though single readings scatter.

Assays:
[1] = biological target: Lysosomal acid glucosylceramidase (Homo sapiens) (UniProt P04062); test: Glucocerebrosidase-p2 (AID 348; in the data active means potency below about 10 µM; further: potency means the concentration at half of the fitted maximal effect); settings: purified GBA, blue fluorogenic substrate, 40 min
Sequence of Lysosomal acid glucosylceramidase (Homo sapiens) (P04062 whole entry, looked up): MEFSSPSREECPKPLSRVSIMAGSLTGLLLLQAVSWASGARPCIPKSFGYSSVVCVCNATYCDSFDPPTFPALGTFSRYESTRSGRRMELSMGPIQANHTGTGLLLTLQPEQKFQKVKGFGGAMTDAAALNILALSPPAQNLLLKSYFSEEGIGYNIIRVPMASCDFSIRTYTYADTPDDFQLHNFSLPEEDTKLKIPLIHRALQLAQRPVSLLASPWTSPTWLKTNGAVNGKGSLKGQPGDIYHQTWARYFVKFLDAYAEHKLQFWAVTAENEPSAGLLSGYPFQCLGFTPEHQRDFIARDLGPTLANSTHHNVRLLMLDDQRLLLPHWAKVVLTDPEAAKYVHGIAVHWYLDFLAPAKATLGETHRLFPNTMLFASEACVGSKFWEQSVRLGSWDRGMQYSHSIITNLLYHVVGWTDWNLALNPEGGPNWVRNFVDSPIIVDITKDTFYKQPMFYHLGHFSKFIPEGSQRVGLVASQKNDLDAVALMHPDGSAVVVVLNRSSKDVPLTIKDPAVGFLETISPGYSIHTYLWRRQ
Procedure, shortened: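 Compounds titrated from 0.6 nM upwards against 0.2 nM enzyme in pH 5.9 citric acid/KH2PO4, taurocholate, tween-20; blue fluorogenic substrate 80 uM, 40 min room temperature, stopped and read Ex 365/Em 440 for AC50.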

[2] = AP1 Signaling Pathway (AID 357); settings: ME-180 AP-1-bla reporter, EGF-induced, beta-lactamase ratio, 5 h; at 7.69 µM (top of the series) unless noted;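 further: ME-180 reporter cells stimulated with EGF at its EC50 level; on the % scale 0 is the no-effect control and ±100 the full control effect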
Procedure, shortened: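 Beta-lactamase reporter under AP-1 response element, ME-180 background. Stimulus: EC50 EGF. Compound exposure 5 h, 37 °C. Detection: CCF4, 2.5 h RT, 460/530 nm. Values: AC50 from titration.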

[3] = biological target: Cytochrome P450 1A2 (Homo sapiens) (UniProt P05177); test: p450-cyp1a2 (AID 410; calls by dose curve; further: potency means the concentration at half of the fitted maximal effect;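 on activity change, negative = inhibition: -100% = full effect of reference inhibitor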); settings: recombinant CYP1A2, luciferin-ME demethylation, luminescence; series mostly up to 57 µM
Sequence of Cytochrome P450 1A2 (Homo sapiens) (P05177 whole entry, looked up): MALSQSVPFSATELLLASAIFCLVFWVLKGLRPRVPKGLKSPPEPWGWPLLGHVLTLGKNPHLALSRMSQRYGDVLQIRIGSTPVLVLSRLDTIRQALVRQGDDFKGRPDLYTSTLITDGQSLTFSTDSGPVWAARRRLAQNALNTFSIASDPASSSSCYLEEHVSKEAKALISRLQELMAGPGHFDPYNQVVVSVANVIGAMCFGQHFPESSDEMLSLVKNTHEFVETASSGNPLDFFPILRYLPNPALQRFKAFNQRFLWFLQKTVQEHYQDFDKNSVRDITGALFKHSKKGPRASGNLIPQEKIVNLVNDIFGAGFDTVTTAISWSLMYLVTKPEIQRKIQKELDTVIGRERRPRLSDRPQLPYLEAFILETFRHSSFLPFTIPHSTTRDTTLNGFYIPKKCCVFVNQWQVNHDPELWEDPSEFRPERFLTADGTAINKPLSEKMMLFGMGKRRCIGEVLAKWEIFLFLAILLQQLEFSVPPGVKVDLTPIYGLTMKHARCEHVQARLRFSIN
Procedure, shortened: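 Luminescent readout of luciferin formed from Luciferin-ME by human CYP1A2; data normalized against complete inhibition by 57 uM furafylline. Enzyme 20nM, substrate 100uM at Km, 100mM KPO4 buffer, 60 min reaction at room temperature.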

[4] = NFAT Signaling Pathway (AID 444); settings: Jurkat NFAT-bla M1, carbachol, beta-lactamase ratio, 5 h; at 7.69 µM (top of the series) unless noted;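 further: carbachol stimulus at about its EC50 of 1 µM final; on the % scale 0 is the no-effect control and ±100 the full control effect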
Procedure, shortened: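 Read-out: CCF4 FRET ratio (460 nm/530 nm) after 1 h RT dye loading, used for %activity and AC50 from titration series. Cells: Jurkat NFAT-β-lactamase/M1 line, treated with compound plus 1 uM carbachol for 5 h, 37 °C.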

[5] = Stat Signaling Pathway (AID 446); settings: ME-180 SIE beta-lactamase reporter, IL-6 stimulated, 5 h; at 7.69 µM (top of the series) unless noted;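 further: ME-180 cervical cancer cells given 40 pM IL-6 alongside compound; SIE-controlled beta-lactamase reporter measured as 460/530 nm FRET emission ratio; on the % scale 0 is the no-effect control and ±100 the full control effect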
Procedure, shortened: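 IL-6/STAT signaling read in ME-180 cells via an SIE beta-lactamase reporter. Stimulus was 40 pM IL-6 (its AC50) for 5 hrs, so both activation and inhibition register.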

[6] = biological target: Glucocorticoid receptor (Homo sapiens) (UniProt P04150); test: GR-EFC Redistribution (AID 451; calls by dose curve; further: potency means the concentration at half of the fitted maximal effect); settings: CHO-K1 GR-EFC translocation, beta-gal luminescence, 2 h
Sequence of Glucocorticoid receptor (Homo sapiens) (P04150 whole entry, looked up, the tested form may be a part): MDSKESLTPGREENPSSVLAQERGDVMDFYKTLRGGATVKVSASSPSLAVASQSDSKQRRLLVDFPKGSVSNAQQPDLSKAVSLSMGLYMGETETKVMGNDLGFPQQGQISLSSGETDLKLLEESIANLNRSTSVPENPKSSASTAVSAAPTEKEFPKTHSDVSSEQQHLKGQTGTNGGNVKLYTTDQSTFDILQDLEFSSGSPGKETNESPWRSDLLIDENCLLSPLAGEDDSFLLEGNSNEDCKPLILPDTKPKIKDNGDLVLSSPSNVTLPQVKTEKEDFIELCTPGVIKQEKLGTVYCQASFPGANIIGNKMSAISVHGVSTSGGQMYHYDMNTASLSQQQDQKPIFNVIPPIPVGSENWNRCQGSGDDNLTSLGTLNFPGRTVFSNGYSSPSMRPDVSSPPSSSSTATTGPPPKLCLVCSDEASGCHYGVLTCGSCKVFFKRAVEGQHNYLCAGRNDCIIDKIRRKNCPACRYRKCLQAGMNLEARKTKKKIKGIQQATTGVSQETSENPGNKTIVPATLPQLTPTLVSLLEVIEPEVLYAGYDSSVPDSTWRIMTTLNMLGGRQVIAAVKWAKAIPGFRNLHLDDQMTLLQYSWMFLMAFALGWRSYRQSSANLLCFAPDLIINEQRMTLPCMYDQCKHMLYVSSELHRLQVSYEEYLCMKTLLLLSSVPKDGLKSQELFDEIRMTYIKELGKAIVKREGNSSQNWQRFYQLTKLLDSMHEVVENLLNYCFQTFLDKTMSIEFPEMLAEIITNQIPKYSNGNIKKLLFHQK
Procedure, shortened: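 Translocation of GR-ED fusion to nuclear EA restores b-gal, read by luminescence after 1 h room-temperature detection. Engineered CHO-K1 biosensor cells, 1,000/well, exposed 2 h at 37 C to titrations up to 46 uM final.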

[7] = biological target: Mitogen-activated protein kinase 10 (Mus musculus) (UniProt Q61831); test: JNK3 AlphaScreen Assay (AID 530); settings: JNK3 lysate, c-Jun phosphorylation; series mostly up to 57.1 µM;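 further: kinase came from lysate of stimulated human HepG2 cells; signal reports phosphorylation of biotinylated GST-cJun 1-79 at Ser73 with 10 µM ATP; on the % scale 0 is the no-effect control and ±100 the full control effect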
Procedure, shortened: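 Compound titrations were preincubated 15 minutes at room temperature with substrate, antibody and pre-activated JNK3-containing HepG2 lysate. Reactions were started with 10 uM ATP and stopped with EDTA-containing bead buffer for AlphaScreen detection.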

[8] = biological target: 3',5'-cyclic-AMP phosphodiesterase 4B (Homo sapiens) (UniProt Q07343); test: qHTS Assay for Inhibitors of PDE-IV (AID 607; active means well fitted activation curve with a large enough effect in the main read-out, with a control signal flat, not every such curve was filed as active; further: % of control where 0% means no effect); settings: HEK293 ACTOne CNG channel cells, membrane potential fluorescence; series mostly up to 22.9 µM
Sequence of 3',5'-cyclic-AMP phosphodiesterase 4B (Homo sapiens) (Q07343 whole entry, looked up): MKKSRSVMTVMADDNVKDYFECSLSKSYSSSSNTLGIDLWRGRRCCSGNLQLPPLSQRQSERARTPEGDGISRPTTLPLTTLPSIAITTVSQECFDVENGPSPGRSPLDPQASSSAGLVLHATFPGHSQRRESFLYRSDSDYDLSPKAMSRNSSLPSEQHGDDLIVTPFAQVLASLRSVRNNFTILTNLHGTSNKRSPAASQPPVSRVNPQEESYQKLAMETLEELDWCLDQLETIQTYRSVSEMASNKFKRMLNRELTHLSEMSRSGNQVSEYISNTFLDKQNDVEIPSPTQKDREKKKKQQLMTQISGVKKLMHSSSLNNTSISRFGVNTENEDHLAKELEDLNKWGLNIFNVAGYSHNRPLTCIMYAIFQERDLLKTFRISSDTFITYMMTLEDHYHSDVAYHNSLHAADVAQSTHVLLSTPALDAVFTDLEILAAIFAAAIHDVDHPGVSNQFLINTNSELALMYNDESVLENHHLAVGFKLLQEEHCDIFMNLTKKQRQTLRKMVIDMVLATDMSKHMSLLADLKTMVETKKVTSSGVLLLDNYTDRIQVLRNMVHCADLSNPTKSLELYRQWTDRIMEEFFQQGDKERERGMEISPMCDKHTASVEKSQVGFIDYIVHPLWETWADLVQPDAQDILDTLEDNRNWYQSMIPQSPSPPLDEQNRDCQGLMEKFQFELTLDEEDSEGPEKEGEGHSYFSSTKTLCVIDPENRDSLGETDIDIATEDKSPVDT
Procedure, shortened: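 Live HEK293 cells with a modified cyclic nucleotide-gated (CNG) channel report intracellular cAMP via membrane-potential dye fluorescence (ex 535/em 590 nm). Endogenous PDE-IV was targeted. Compounds were tested at up to 22.9 uM final; RO 20-1724 100 uM served as control.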

[9] = biological target: Cytochrome P450 3A4 (Homo sapiens) (UniProt P08684); test: qHTS Assay for Activators of Cytochrome P450 3A4 (AID 885; active means well fitted curve in the direction sought with a large enough effect; an effect the other way counts as inactive or inconclusive; further: nearly all actives have a fitted effect of over 65% in size); settings: recombinant CYP3A4, Luciferin-PPXE luminescence, 60 min; series mostly up to 57.1 µM
Sequence of Cytochrome P450 3A4 (Homo sapiens) (P08684 whole entry, looked up): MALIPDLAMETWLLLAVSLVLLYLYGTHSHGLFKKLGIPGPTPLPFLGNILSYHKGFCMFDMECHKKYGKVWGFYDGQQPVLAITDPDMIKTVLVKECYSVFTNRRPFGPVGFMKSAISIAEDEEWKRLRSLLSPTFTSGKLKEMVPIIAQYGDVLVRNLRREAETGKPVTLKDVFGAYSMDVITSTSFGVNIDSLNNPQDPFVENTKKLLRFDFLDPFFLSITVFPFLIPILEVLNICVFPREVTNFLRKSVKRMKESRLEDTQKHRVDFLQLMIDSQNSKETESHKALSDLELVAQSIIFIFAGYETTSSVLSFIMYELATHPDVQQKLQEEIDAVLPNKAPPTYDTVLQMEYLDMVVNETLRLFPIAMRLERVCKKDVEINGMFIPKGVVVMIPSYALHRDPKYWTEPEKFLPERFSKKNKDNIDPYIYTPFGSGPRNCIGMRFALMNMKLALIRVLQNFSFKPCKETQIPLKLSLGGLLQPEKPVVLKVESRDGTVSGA
Procedure, shortened: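 Quantitative HTS format: compounds preincubated with 20nM human CYP3A4 and Luciferin-PPXE substrate at KM, reaction started by NADPH regeneration, stopped after 60 min, luciferase luminescence read 20 min later.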

[10] = qHTS Assay for Lipid Storage Modulators (AID 1519; calls by dose curve); settings: Drosophila S3 cells, BODIPY lipid droplet/cell ratio, laser cytometry, cells loaded with oleic acid; for activity change, negative = inhibition: at 57.5 µM (top of the series)
Procedure, shortened: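 Cells seeded at 5,000 per well were treated with compounds over a concentration series and loaded with oleic acid (400 uM, as added). Lipid droplet fluorescence (488 nm excitation, 500-530 nm channel) was read by laser-scanning cytometry and normalized to 20 uM Triacsin C.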

[11] = Primary qHTS for small molecule stabilizers of the endoplasmic reticulum resident proteome: Secreted ER Calcium Modulated Protein (SERCaMP) assay (AID 1508630; active means well fitted curve in the direction sought with a large enough effect; an effect the other way counts as inactive or inconclusive; further: on the % scale 0 is the no-effect control and ±100 the full control effect); settings: SH-SY5Y GLuc-SERCaMP (Gaussia luciferase released on ER calcium loss) secretion, thapsigargin, luminescence; series mostly up to 38.4 µM
Procedure, shortened: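 GLuc-SERCaMP-expressing SH-SY5Y cells, pretreated 16 h with compound, are challenged with thapsigargin to empty ER calcium stores; after 4 h, coelenterazine is added directly to the medium and luminescence is imaged.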

[12] = biological target: Cytochrome P450 2D6 (Homo sapiens) (UniProt P10635); test: qHTS Assay for Inhibitors and Substrates of Cytochrome P450 2D6 (AID 891; active means well fitted curve in the direction sought with a large enough effect; an effect the other way counts as inactive or inconclusive; further: nearly all actives have a fitted effect of over 60% in size; further: potency means the concentration at half of the fitted maximal effect); settings: recombinant CYP2D6, luciferin-ME EGE luminescence; series mostly up to 57.1 µM
Sequence of Cytochrome P450 2D6 (Homo sapiens) (P10635 whole entry, looked up): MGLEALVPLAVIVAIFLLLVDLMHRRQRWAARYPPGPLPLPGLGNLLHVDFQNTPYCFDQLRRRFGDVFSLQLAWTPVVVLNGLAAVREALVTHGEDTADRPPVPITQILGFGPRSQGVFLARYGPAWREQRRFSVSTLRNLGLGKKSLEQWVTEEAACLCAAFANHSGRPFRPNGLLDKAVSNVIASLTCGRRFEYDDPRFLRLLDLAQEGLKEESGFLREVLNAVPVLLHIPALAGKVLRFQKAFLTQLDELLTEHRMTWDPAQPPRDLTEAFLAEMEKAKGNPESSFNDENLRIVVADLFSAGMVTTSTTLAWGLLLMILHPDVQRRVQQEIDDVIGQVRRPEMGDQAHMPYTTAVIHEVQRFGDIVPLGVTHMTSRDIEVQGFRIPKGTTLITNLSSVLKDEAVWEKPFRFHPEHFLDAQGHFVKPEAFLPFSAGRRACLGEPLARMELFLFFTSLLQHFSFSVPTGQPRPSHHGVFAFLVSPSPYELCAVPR
Procedure, shortened: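 Human CYP2D6 (5 nM) with 30 uM Luciferin-ME EGE (at Km) in 100 mM KPO4, compound preincubated 10 min, then NADPH regeneration system for 60 min at room temperature. Luciferin read by luminescence; normalized to 1.43 uM quinidine.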

[13] = biological target: Cytochrome P450 2C19 (Homo sapiens) (UniProt P33261); test: qHTS Assay for Inhibitors and Substrates of Cytochrome P450 2C19 (AID 899; active means well fitted curve in the direction sought with a large enough effect; an effect the other way counts as inactive or inconclusive; further: potency means the concentration at half of the fitted maximal effect; nearly all actives have a fitted effect of over 60% in size); settings: recombinant CYP2C19, luciferin-H EGE luminescence; series mostly up to 57.1 µM
Sequence of Cytochrome P450 2C19 (Homo sapiens) (P33261 whole entry, looked up): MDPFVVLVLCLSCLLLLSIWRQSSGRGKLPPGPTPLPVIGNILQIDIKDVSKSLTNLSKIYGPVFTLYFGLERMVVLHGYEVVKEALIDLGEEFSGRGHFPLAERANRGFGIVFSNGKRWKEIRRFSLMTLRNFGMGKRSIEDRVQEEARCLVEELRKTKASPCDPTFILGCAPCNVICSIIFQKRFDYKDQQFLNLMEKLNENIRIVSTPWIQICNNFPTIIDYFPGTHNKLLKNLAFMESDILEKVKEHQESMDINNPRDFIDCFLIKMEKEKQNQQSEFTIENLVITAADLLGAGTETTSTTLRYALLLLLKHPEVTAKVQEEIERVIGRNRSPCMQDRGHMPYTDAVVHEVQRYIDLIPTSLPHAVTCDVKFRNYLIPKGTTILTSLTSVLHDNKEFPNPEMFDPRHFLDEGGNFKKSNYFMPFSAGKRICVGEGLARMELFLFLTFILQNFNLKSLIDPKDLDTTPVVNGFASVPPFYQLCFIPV
Procedure, shortened: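 Reactions contain 5nM enzyme, 10uM Luciferin-H EGE (KM) and 50mM KPO4; compound preincubates 10 min at 37C, NADPH regeneration starts turnover for 60 min. Luminescence after detection reagent gives activity.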

[14] = qHTS Assay for Identification of Small Molecule Agonists for Hypoxia Response Element Signaling Pathway (AID 914; active means well fitted activation curve with a large enough effect in the signal ratio, with a control signal flat, not every such curve was filed as active; the % refers to the signal ratio; further: % of control where 0% means no effect); settings: ME-180 (cervical carcinoma) HRE-bla reporter, beta-lactamase ratio, CoCl2, 17 h; activation: stronger effect = higher value
Procedure, shortened: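 Cells were plated overnight, pin-dosed with compound in a titration series, co-stimulated with EC50 CoCl2 and incubated 17 hours at 37 degrees Celsius. CCF4 substrate was then loaded, and AC50 values came from the 460nm/530nm ratio.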

[15] = measured here: cell count channel max response
[16] = measured here: lipid channel max response

COCC(=O)N1CCC[C@@]2(CCN(Cc3ccc(C#N)cc3)C2)C1
inactive: Potency [1] > 11.4 µM | activity change, negative = inhibition [2] -13.6% | Potency [3] | activity change, negative = inhibition [4] 4.93% | activity, negative = inhibition [5] 5.14% | Potency [6] > 46 µM | outcome [7] | Potency [8] | Potency [9] | activity change, negative = inhibition [10] 5.07% | Potency [11]
15.9%: max response [10, 16]
7.03%: max response [10, 15]

O=C(c1cnccn1)N1CCC[C@@]2(CCN(Cc3nccs3)C2)C1
20.9%: max response [10, 16]
inactive: Potency [1] > 11.4 µM | activity change, negative = inhibition [2] -10.4% | Potency [3] | activity change, negative = inhibition [4] 8.21% | activity, negative = inhibition [5] -0.706% | Potency [6] > 46 µM | outcome [7] | Potency [8] | Potency [9] | activity change, negative = inhibition [10] 4.59% | Potency [11]
14.2%: max response [10, 15]

CS(=O)(=O)N1CCC[C@@]2(CCN(C(=O)Nc3cccc(F)c3)C2)C1
1.7%: max response [10, 15]
inactive: Potency [1] > 11.4 µM | activity change, negative = inhibition [2] -7.6% | Potency [3] | activity change, negative = inhibition [4] 16.7% | activity, negative = inhibition [5] -3.89% | Potency [6] > 46 µM | outcome [7] | Potency [8] | Potency [9] | activity change, negative = inhibition [10] 1.83% | Potency [11]
6.37%: max response [10, 16]

CS(=O)(=O)N1CCC2(CCCN(C(=O)Nc3cccc(C#N)c3)C2)CC1
14.7%: max response [10, 15]
inactive: Potency [1] > 11.4 µM | activity change, negative = inhibition [2] 2.54% | Potency [3] | activity change, negative = inhibition [4] 1.96% | activity, negative = inhibition [5] 1.15% | Potency [6] > 46 µM | outcome [7] | Potency [8] | Potency [9] | activity change, negative = inhibition [10] 6.12% | Potency [11]
21%: max response [10, 16]

O=C(c1cccc(F)c1)N1CCC[C@@]2(CCN(c3ccncc3)C2)C1
inactive: Potency [1] > 11.4 µM | activity change, negative = inhibition [2] -0.222% | Potency [3] | activity change, negative = inhibition [4] -14.9% | activity, negative = inhibition [5] -5.12% | Potency [6] > 46 µM | outcome [7] | Potency [8] | Potency [9] | activity change, negative = inhibition [10] 6.94% | Potency [11]
20%: max response [10, 15]
29.4%: max response [10, 16]

COC(=O)N1CCC2(CCCN(c3ccc(-c4ccccc4)cc3)C2)CC1
-21.4%: max response [10, 16]
11%: max response [10, 15]
inactive: Potency [1] > 11.4 µM | activity change, negative = inhibition [2] -0.311% | activity change, negative = inhibition [4] -18.6% | activity, negative = inhibition [5] 3.59% | Potency [6] > 46 µM | outcome [7] | Potency [8] | Potency [9] | activity change, negative = inhibition [10] -29.2% | Potency [11]
active: Potency [3] 20 µM

CC(=O)N1CCC2(CCCN(C(c3ccccc3)c3ccccc3)C2)CC1
active: Potency [3] 15.8 µM | Potency [12] 7.94 µM
12.6%: max response [10, 16]
inactive: Potency [1] > 11.4 µM | activity change, negative = inhibition [2] -12.2% | activity change, negative = inhibition [4] 28.1% | activity, negative = inhibition [5] 17.6% | Potency [6] > 46 µM | outcome [7] | Potency [8] | Potency [9] | activity change, negative = inhibition [10] 6.41% | Potency [11]
3.3%: max response [10, 15]

Cc1noc(C)c1C(=O)N1CCC2(CCN(Cc3cc(C(F)(F)F)cc(C(F)(F)F)c3)CC2)CC1
-1.09%: max response [10, 16]
inactive: Potency [1] > 11.4 µM | activity change, negative = inhibition [2] -3.69% | Potency [3] | activity change, negative = inhibition [4] -22.4% | activity, negative = inhibition [5] -0.996% | Potency [6] > 46 µM | Potency [8] | activity change, negative = inhibition [10] 2.45% | Potency [11]
-5.2%: max response [10, 15]

Cn1cccc1C(=O)N1CCC[C@@]2(CCN(c3ccncc3)C2)C1
-3.32%: max response [10, 15]
active: Potency [3] 12.6 µM | Potency [13] 6.31 µM
-4.8%: max response [10, 16]
inactive: Potency [1] > 11.4 µM | activity change, negative = inhibition [2] -2.65% | activity change, negative = inhibition [4] -12.6% | activity, negative = inhibition [5] 7.16% | Potency [6] > 46 µM | outcome [7] | Potency [8] | Potency [9] | activity change, negative = inhibition [10] -3.31% | Potency [11]

COc1ccccc1CN1CC2(CCN(S(C)(=O)=O)CC2)C1
inactive: Potency [1] > 11.4 µM | activity change, negative = inhibition [2] -11.2% | Potency [3] | activity change, negative = inhibition [4] -7.23% | activity, negative = inhibition [5] 4.21% | Potency [6] > 46 µM | outcome [7] | Potency [8] | Potency [12] | activity change, negative = inhibition [10] 6.08% | Potency [11]
11.6%: max response [10, 15]
24%: max response [10, 16]

CC(=O)N1CCC2(CC1)CN(c1ccccn1)C2
inactive: Potency [1] > 11.4 µM | activity change, negative = inhibition [2] -8.91% | Potency [3] | activity change, negative = inhibition [4] 6.27% | activity, negative = inhibition [5] -0.186% | Potency [6] > 46 µM | Potency [8] | activity change, negative = inhibition [10] 7.33% | Potency [11]
3.77%: max response [10, 15]
14.1%: max response [10, 16]

COc1ccc(NC(=O)N2CC[C@@]3(CCCN(C(=O)c4cnccn4)C3)C2)cc1
9.8%: max response [10, 16]
2.35%: max response [10, 15]
inactive: Potency [1] > 11.4 µM | activity change, negative = inhibition [2] -10.4% | Potency [3] | activity change, negative = inhibition [4] -2.83% | activity, negative = inhibition [5] 6.32% | Potency [6] > 46 µM | outcome [7] | Potency [8] | Potency [9] | Potency [12] | activity change, negative = inhibition [10] 4.73% | Potency [11]

COc1ccc(C(=O)N2CCC3(CCN(C)CC3)CC2)cc1
8.31%: max response [10, 15]
inactive: Potency [1] > 11.4 µM | activity change, negative = inhibition [2] -25.4% | Potency [3] | activity change, negative = inhibition [4] -8.24% | activity, negative = inhibition [5] 2.9% | Potency [6] > 46 µM | outcome [7] | Potency [8] | activation [14] 5.39% | activity change, negative = inhibition [10] 3.67% | Potency [11]
12.9%: max response [10, 16]
